# Experimental data published in PubChem BioAssay (Tox21).
# Records with an inconclusive call do not appear. Entries that show only a call come without a potency. Calls of active or inactive are those of the source. Calls follow the shape of the dose curve; as a rule, active = well fitted activation curve with a large enough effect in the repeat runs; inconclusive = weak or mixed curves; inactive = flat fitted curve, though single readings scatter.
# Experiment: A CellTox Green Cytotoxicity Assay to monitor cytotoxicity in HepG2 cells - 24 hour (AID 1224878); also: nearly all actives have a fitted effect of over 45% in size
# Conditions: CellTox Green fluorescence; series mostly up to 76.8 µM
# Excerpt: National Center for Advancing Translational Sciences [NCATS]
# NIH Chemical Genomics Center [NCGC]
# U.S. Environmental Protection Agency [EPA]
# National Institutes of Environmental Health Sciences [NIEHS]
# National Toxicology Program [NTP]
# Cell-based models are critical for drug discovery. Determining the natural cytotoxic effects resulting from test compounds is an essential research activity. A CellTox Green Cytotoxicity Assay to monitor cytotoxicity in real time of continues cell culture during 40 hours of the compound treatment was used to screen Tox21 10K library compounds in HepG2 cells. CellTox Green Cytotoxicity Assay is a nonlytic, homogeneous, biofluorescent method to measure cytotoxicity in cell culture after experimental manipulation. The assay system uses a proprietary asymmetric cyanine dye that is excluded from viable cells but preferentially stains the dead cell's DNA. […] Viable cells produce no appreciable increases in fluorescence. Therefore, the fluorescence signal produced by the binding interaction with dead cell DNA is proportional to cytotoxicity.
# The mixture of HepG2 cell suspension and reagents were dispensed at 600cells/6 ul/well in 1536-well tissue culture treated black solid bottom plates using a Multidrop dispenser. After the assay plates were incubated at a 37 C/5% CO2 incubator for 5 hours, 23 nL of compounds dissolved in DMSO, positive and negative controls was transferred to the assay plate by a pintool work station. The plates were incubated at 37 C for 40 hours. The fluorescence intensity were measured at 0h, 8h, 16h, 24h, 32h and 40h time points using ViewLux plate reader during compound treatment.
# Potency is read from the fitted curve at half-maximal effect.
row,SMILES,Potency
1,CCN(CC)C(=O)N(CC)CC,inactive
2,CO[C@@]1(NC(=O)CSCC#N)C(=O)N2C(C(=O)O)=C(CSc3nnnn3C)CS[C@@H]21,inactive
3,Cc1ccc(C=O)s1,38.9 µM (active)
4,OCc1ccccc1O,inactive
5,CC(C)O,inactive
6,O=C1CCCc2ccccc21,inactive
7,CN(C)CC[C@@H](c1ccc(Cl)cc1)c1ccccn1,inactive
8,CCCCC(=O)O[C@]1(C(=O)CO)[C@H](C)C[C@H]2[C@@H]3CCC4=CC(=O)C=C[C@]4(C)[C@@]3(F)[C@@H](O)C[C@@]21C,inactive
9,Cc1ccc([N+](=O)[O-])c(N)c1,inactive
10,CN1CCN(c2c(F)cc3c(=O)c(C(=O)O)cn4c3c2SCC4)CC1,inactive
11,O=Cc1ccc(F)c(Br)c1,inactive
12,CN(CCCN1c2ccccc2CCc2ccccc21)CC(=O)c1ccc(Cl)cc1,inactive
13,CCOc1ccc2nc(N)sc2c1,inactive
14,NC/C=C/C(=O)O,inactive
15,CC/C=C\CCOC(=O)CCCCC,inactive
16,CC(C)C(=O)OC/C=C/c1ccccc1,inactive
17,CCN[C@H]1CN(CCCOC)S(=O)(=O)c2sc(S(N)(=O)=O)cc21,inactive
18,CC(=O)Nc1ccc(C)c(Cl)c1,inactive
19,C=CC1CO1 (stereo not given),inactive
20,Cc1ncc(CO)c(CN)c1O,inactive

row,SMILES,Potency
1,C=C(C)C(=O)OCCOP(=O)(O)O,inactive
2,CC(C)NC[C@@H](O)COc1cccc2ccccc12,inactive
3,O=C(O)[C@@H]1CSCN1,inactive
4,Cc1cc2nc(N)sc2cc1C,inactive
5,CCOc1ccccc1N,inactive
6,CN1CCN(N)CC1,inactive
7,CCCCCCn1c(=O)c2c(ncn2C)n(C)c1=O,inactive
8,CN(C)Cc1ccccc1,inactive
9,COc1cc(Cl)ccc1Cl,inactive
10,COc1ccc(Nc2ccc(OC)cc2)cc1,inactive
11,CC(C)(CO)[C@@H](O)C(=O)NCCC(=O)O,inactive
12,CN1[C@@H]2CC[C@H]1CC(OC(=O)c1c[nH]c3ccccc13)C2 (stereo not given in full),inactive
13,CCCOc1ccc2c(c1)CC[C@@H]1[C@@H]2CC[C@]2(C)C(OC)CC[C@@H]12 (stereo not given in full),inactive
14,Cc1nc(N)nc(N)c1-c1ccc(Cl)c(Cl)c1,inactive
15,O=C1CCC(C2CCCCC2)CC1,38.9 µM (active)
16,C=CCc1cc(OC)c(O)c(C(=O)NCCO)c1,inactive
17,COc1cc(C)ccc1C(C)C,inactive
18,ClC(Cl)Cl,inactive
19,O=C1CCCCCCCCCCC(=O)OCCO1,21.9 µM (active)
20,CCOC(=O)C1CC(=O)C(=C(O)C2CC2)C(=O)C1 (stereo not given),inactive
